# The panel holds about 83,000 compounds, 20% with a hit somewhere; the sample as a whole holds those more often.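 Values shown are percent growth following 48 h exposure of cells in 96-well plates to a single concentration of compound; below 10 was considered active.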 Unmarked numbers belong to inactive results. Active and inactive are the calls of the source.
# Tests used:
# Test in all cases: NCI-60 one-dose screen, 48 h (100 = growth as untreated, 0 = no growth, -100 = all killed)
# Details in all cases: 10 µM unless noted
# SK-MEL-2 melanoma = tested on: SK-MEL-2 melanoma
# EKVX NSCLC = tested on: EKVX NSCLC
# SN12C renal = tested on: SN12C renal
# UO-31 renal = tested on: UO-31 renal
# TK-10 renal = tested on: TK-10 renal
# ACHN renal = tested on: ACHN renal
# CAKI-1 renal = tested on: CAKI-1 renal
# A498 renal = tested on: A498 renal
# CCRF-CEM leukemia = tested on: CCRF-CEM leukemia
# MOLT-4 leukemia = tested on: MOLT-4 leukemia
Structure (SMILES),growth (SK-MEL-2 melanoma),growth (EKVX NSCLC),growth (SN12C renal),growth (UO-31 renal),growth (TK-10 renal),growth (ACHN renal),growth (CAKI-1 renal),growth (A498 renal),growth (CCRF-CEM leukemia),growth (MOLT-4 leukemia)
c1cc2c(ccc3[nH]c(-c4ccc5[nH]ncc5c4)c4c(c32)CCCC4)n1,83.6%,62.7%,46%,53.3%,80.2%,32.3%,69.8%,74.3%,13.6%,-0.124% (active)
O=C(NCCCl)Nc1ncccc1OCc1ccccc1,101%,98.9%,97%,94.9%,88.9%,110%,97.9%,90%,106%,95.3%
N#Cc1nc(-c2ccc(F)cc2)oc1S(=O)(=O)N1CCOCC1,83.6%,96.2%,82.1%,82%,-80.9% (active),-99.9% (active),78.5%,128%,3.08% (active),-5.27% (active)
CN1CCc2nc3sc(C(N)=O)c(N)c3c(-c3cccs3)c2C1,27.3%,47.7%,29.1%,4.13% (active),43%,8.41% (active),38.8%,-1.55% (active),19.3%,62.1%
O=C(/C=C(/C=C/c1ccc2[nH]ccc2c1)OB(F)F)/C=C/c1ccc2[nH]ccc2c1,25.8%,4.65% (active),10%,2.63% (active),5.77% (active),-22.4% (active),-14.5% (active),32.5%,-19.9% (active),-4.43% (active)
CCOC(=O)n1cc(-c2nonc2-c2cn(C(=O)OCC)c3ccc(Br)cc23)c2ccccc21,87.5%,73.3%,88.1%,46.9%,90.8%,64.5%,60.1%,82.3%,87.7%,72.2%
O=C1C(Cl)=C(NCCCCCCNC2=C(Cl)C(=O)c3ccccc3C2=O)C(=O)c2ccccc21,84.5%,91.9%,83.6%,83.9%,109%,104%,97.8%,72.9%,97.3%,82.4%
O=C(c1ccccc1)c1ccc(C2CCCCC2)cc1,110%,81.9%,90.7%,98.2%,81.5%,97.1%,82.2%,77.9%,96.2%,104%
C=C1C(=O)O[C@H]2[C@H]1CC/C(COC(=O)c1cc3ccccc3s1)=C\CC[C@@]1(C)O[C@@H]21,-67.2% (active),-81.1% (active),-43.9% (active),-94.3% (active),-91.9% (active),-91.3% (active),-72.6% (active),61.9%,-25.3% (active),-4.09% (active)
COCCn1cc(-c2csc(-c3cn(C)c4ccc(Br)cc34)n2)c2cccnc21,65.6%,58.4%,69.1%,61.9%,61.5%,57.1%,65%,45.6%,67.4%,63.4%
CCOC(=O)c1c(C(=O)c2cn(C)c3ccc(Br)cc23)c(-c2cn(C)c3ccc(Br)cc23)n(NC(=O)OC(C)(C)C)c1C,57.8% [100 µM],80.5% [100 µM],92% [100 µM],58.7% [100 µM],69.2% [100 µM],78.9% [100 µM],43.9% [100 µM],87.2% [100 µM],102% [100 µM],99.5% [100 µM]
CCn1c(SCC(=O)N/N=C(\C)c2ccc(Cl)cc2)nc2c1c(=O)n(C)c(=O)n2C,116%,97.9%,100%,80.8%,125%,99.5%,85.3%,91.3%,99.6%,92.2%
COC(=O)CC[C@@H]1O[C@@H](c2cccc(C(F)(F)F)c2)[C@@H](O)[C@H]1O,103%,97.7%,106%,92.9%,98.9%,103%,94%,106%,109%,104%
Oc1ccc(Cl)cc1/C=N\NC(=S)N/N=C/c1cc(Cl)ccc1O,26.2%,50.3%,45.9%,16.1%,31%,15.3%,-7.22% (active),37.5%,8.57% (active),11.8%
COc1ccc(C(O)c2cc3c(N)c(C(=O)Nc4cccc(Br)c4)sc3nc2C)cc1 (stereo not given),33.9%,46.2%,12.1%,22.9%,62.9%,19.8%,13.5%,-9.2% (active),14.2%,15.8%
Cc1ccc(Nn2c(SCC(=O)Nc3nc(-c4ccccc4)cs3)nc(C)c2C)cc1,81.4%,49.7%,64.3%,51.6%,72.7%,60.9%,53.6%,92.5%,57.7%,54.7%
O=S(=O)(Nc1cc(Cl)ccc1Cl)c1ccc(-c2cnc(C3CC3)o2)cc1,39%,58.7%,60.3%,49.6%,60%,34.2%,33.5%,-7.01% (active),20%,44.1%
CCOC(=O)C1=C(c2ccccc2)N=C2SC=C(c3ccc(Cl)cc3)N2C1c1ccc(Cl)cc1 (stereo not given),98.2%,69.9%,85.5%,74.7%,108%,91.3%,60.7%,7.54% (active),79.3%,31.5%
CCOC(=O)c1cc2c(n1C)-c1nc(NC(C)=O)sc1CCC2,89.9%,60.7%,81.9%,43.2%,138%,86.7%,76.4%,53.2%,73.8%,81.6%
COc1ccccc1CNc1c2ccccc2nc2ccccc12,73.5%,65.7%,34.7%,33.7%,55.5%,22.7%,45.7%,13.3%,37.5%,20.7%
Cc1ccc(Nc2cc(N)nc(N)n2)cc1Cl,103%,67.7%,104%,83.4%,111%,101%,81.6%,101%,96.6%,93.7%
CCOCCNC1=C(Cl)C(=O)c2ccccc2C1=O,92.3%,106%,100%,105%,125%,110%,115%,94.4%,102%,89.2%
O=C(/C=C/c1cn(-c2ccccc2)nc1-c1ccc(Cl)cc1)c1ccc(F)cc1,88.6%,116%,78.1%,63.3%,107%,77.7%,76.5%,96.5%,40%,36.1%
Cc1cccc(/C=C/c2c(C(=O)/C=C/c3ccccc3)c(C)nc3ccccc23)c1,-60.8% (active),0.995% (active),-44.3% (active),-94.2% (active),-6.55% (active),-23% (active),-36.2% (active),-38.2% (active),6.17% (active),5.83% (active)
Oc1c(Br)cc(Br)c2ccc(Cn3cc(-c4ccccc4C(F)(F)F)nn3)nc12,101%,95.5%,96.9%,78.7%,134%,61.8%,55%,106%,28.7%,6.89% (active)
Cc1[nH]c(C(=O)Nc2ccc(C(=O)N3CCN(c4cc5c(cc4F)c(=O)c(C(=O)O)cn5C4CC4)CC3)cc2OC(C)C)c(Cl)c1Cl,105%,80.5%,31.2%,56.2%,82.7%,67.9%,74.8%,55.6%,53%,93.3%
N#Cc1nc(-c2ccc(F)cc2)oc1S(=O)(=O)N1CCCCC1,81.1%,98.5%,80.2%,84.8%,-69.8% (active),3.58% (active),91%,112%,1.84% (active),-6.66% (active)
